In one experiment the target is Albumin (Bos taurus) (UniProt P02769). Put plainly: bovine serum albumin binders on microarray, profiling panel, artefact control for SMM control protein annotation, biochemical, small-molecule microarray, Alexa647 label, 635/667 nm fluorescence (AID 1118).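 Also: score merges 667 nm emission intensity and signal-to-noise per printed compound spot.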 Particulars: BSA-A647 binding, fluorescence 635 nm, higher = more signal.
A short description of experiment [1]: small-molecule microarray binders of probe aXIP, primary screen, biochemical, NeuroSMM set, 635/667 nm fluorescence (AID 1119).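 Also: probe is the protein aXip251-270 applied at 1 µg/mL to compound-printed slides; binding of probe to printed compounds measured as 667 nm fluorescence plus signal to noise.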 Conditions: higher = more signal, called active from +8 up or from −8 down.
The nature of experiment [2]: small-molecule binders of probe aNOTCH3, primary screen, biochemical, small-molecule microarray, 635/667 nm fluorescence (AID 1120).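 Also: probe is a biotin-tagged antibody raised against NOTCH3 rather than NOTCH3 protein; score merges spot fluorescence near 667 nm with spot signal to noise.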 Particulars: higher = more signal.
A short description of experiment [3]: small-molecule binders of probe aNOTCH2, primary screen, biochemical, small-molecule microarray, 635/667 nm fluorescence (AID 1121).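 Also: score merges feature fluorescence read at 667 nm with its signal to noise.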 Conditions: higher = more signal.
Experiment [4] concerns the target Carbonic anhydrase 2 (Homo sapiens) (UniProt P00918). Put plainly: CAII small-molecule binders, profiling panel, biochemical, small-molecule microarray, Alexa647-labelled CAII (AID 1122). Particulars: CAII-A647 binding fluorescence, higher = more signal.
A short description of experiment [5]: COS7 lysate on small-molecule microarray, probe aHis, 635 nm (AID 1123).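 Also: z-score combines 667nm fluorescence intensity with signal-to-noise per printed compound spot.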 Particulars: COS7 cell lysate, fluorescence, higher = more signal.
Experiment [6] is described as follows: compound binding in COS7 lysate, probe aLAP1, primary screen, cell lysate, small-molecule microarray (AID 1124).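 Also: lysate comes from COS7 cells expressing LAP1 and is applied at 0.3 µg/mL; score merges spot fluorescence near 667 nm with signal-to-noise over triplicate slides.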 Conditions: probe aLAP1, fluorescence, higher = more signal.
Another experiment has as its system Sam68 (KHDRBS1). Put plainly: Sam68 small-molecule binders, primary screen, biochemical, small-molecule microarray, 635 nm fluorescence (AID 1125).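 Also: score merges 667 nm channel intensity with signal to noise over triplicate slides.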 Conditions: small-molecule microarray binding, higher = more signal.
Experiment [7] concerns Chordin-like protein 2 (CHRDL2). Put plainly: CHRDL2 small-molecule binders, primary screen, biochemical, small-molecule microarray, 635 nm fluorescence (AID 1126).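 Also: printed compound slides probed with Chrdl2 protein at 4 µg/mL for 1 h at 4 C; score merges 667 nm emission intensity with signal to noise over three replicate slides.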 Conditions: small-molecule microarray binding, fluorescence 635 nm; higher = more signal.
Experiment [8] concerns the target Concanavalin-A (Canavalia ensiformis) (UniProt P02866). The experiment can be described thus: ConA small-molecule binders, primary screen, artefact control for SMM control protein annotation, biochemical, small-molecule microarray, Alexa647 label, 635 nm (AID 1127).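 Also: z combines 667 nm emission intensity with signal-to-noise across three replicate slides.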 Conditions: ConA-A647 binding fluorescence, higher = more signal.
A short description of experiment [9]: anti-His antibody binders, primary screen, artefact control for SMM control protein annotation, biochemical, small-molecule microarray, 635 nm fluorescence (AID 1128).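 Also: score merges feature fluorescence with signal-to-noise for each printed compound spot.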 Particulars: anti-His Alexa647 antibody binding, higher = more signal.
In experiment [10] the test system is Human papillomavirus type 1a E7 protein (residues 1-88). Put plainly: HPV1a E7 small-molecule binders, primary screen, biochemical, small-molecule microarray, residues 1-88, 635 nm (AID 1129). Conditions: small-molecule microarray binding, fluorescence 635 nm; higher = more signal.
Experiment [11] deals with Focal adhesion kinase 1 (Homo sapiens) (UniProt Q05397). The experiment can be described thus: small-molecule microarray binders of FAK, primary screen, biochemical, 635/667 nm fluorescence, BSA, DTT (AID 1130).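 Also: composite of spot emission at 667 nm and signal to noise over triplicate slides.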 Particulars: PTK2 binding, 635 nm fluorescence, higher = more signal.
In experiment [12] the test system is Fibrinogen (Alexa647-labelled). Put plainly: fibrinogen binders on compound microarrays, profiling panel, artefact control for SMM control-protein annotation, biochemical, small-molecule microarray, 635/667 nm fluorescence (AID 1131).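 Also: z-score merges 667 nm fluorescence with per-spot signal-to-noise over triplicate slides.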 Conditions: fibrinogen-A647 binding fluorescence, higher = more signal.
Experiment [13] has as its target Follistatin (Homo sapiens) (UniProt P19883). Put plainly: follistatin binders on small-molecule microarrays, primary screen, biochemical, small-molecule microarray, 635/667 nm fluorescence (AID 1132). Conditions: FST binding, 635 nm fluorescence, higher = more signal.
Experiment [14] addresses Fibroblast growth factor 2 (Homo sapiens) (UniProt P09038). Put plainly: FGF2 binders on small-molecule microarrays, primary screen, biochemical, small-molecule microarray, 635/667 nm fluorescence (AID 1133). Particulars: small-molecule microarray binding, FGF2, fluorescence 635/667; higher = more signal.
A short description of experiment [15]: mitochondrial membrane potential change in A549 cells, profiling panel, cell-based, JC-1 fluorescence, basal, 24 h, 100 nL (AID 1138).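 Also: A549 lung adenocarcinoma cells under basal conditions with no added stimulus; test concentration not given here.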 Conditions: higher = more signal.
Another experiment has as its system Lefty1. Put plainly: Lefty1 binders on small-molecule microarrays, primary screen, biochemical, small-molecule microarray, 635/667 nm fluorescence (AID 1139). Conditions: small-molecule microarray binding, fluorescence 635/667; higher = more signal.
Experiment [16] deals with wheat germ agglutinin (Triticum aestivum), Alexa647-labelled. The experiment can be described thus: wheat germ agglutinin binders on compound microarrays, profiling panel, artefact control for SMM control-protein annotation, biochemical, small-molecule microarray, 635/667 nm fluorescence (AID 1140).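 Also: score merges 667 nm feature emission with signal to noise over triplicate slides.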 Particulars: WGA-A647 binding, 635 nm fluorescence, higher = more signal.

The target in experiment [17] is Luciferin 4-monooxygenase (Photinus pyralis) (UniProt P08659). Put plainly: firefly luciferase enzyme inhibitors, primary screen, biochemical, luminescence, purified enzyme, 2006 set (AID 1141).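 Also: cell-free assay with purified firefly luciferase at 100 ng per well in PBS; test concentration not given here.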 Particulars: SteadyGlo luminescence, 30 min, higher = more signal, called active from +8 up or from −8 down.

Activity calls are given as the source filed them.

Fibroblast growth factor 2 (Homo sapiens), sequence (P09038 whole entry, looked up): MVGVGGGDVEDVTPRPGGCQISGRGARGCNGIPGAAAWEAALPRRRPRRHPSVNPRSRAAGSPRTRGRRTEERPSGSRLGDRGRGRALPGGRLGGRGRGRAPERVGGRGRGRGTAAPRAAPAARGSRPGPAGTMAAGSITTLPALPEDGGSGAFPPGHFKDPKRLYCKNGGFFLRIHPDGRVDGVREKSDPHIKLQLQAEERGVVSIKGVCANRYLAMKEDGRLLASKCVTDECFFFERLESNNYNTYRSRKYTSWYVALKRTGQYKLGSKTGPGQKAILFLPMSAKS
Albumin (Bos taurus), sequence (P02769 whole entry, looked up): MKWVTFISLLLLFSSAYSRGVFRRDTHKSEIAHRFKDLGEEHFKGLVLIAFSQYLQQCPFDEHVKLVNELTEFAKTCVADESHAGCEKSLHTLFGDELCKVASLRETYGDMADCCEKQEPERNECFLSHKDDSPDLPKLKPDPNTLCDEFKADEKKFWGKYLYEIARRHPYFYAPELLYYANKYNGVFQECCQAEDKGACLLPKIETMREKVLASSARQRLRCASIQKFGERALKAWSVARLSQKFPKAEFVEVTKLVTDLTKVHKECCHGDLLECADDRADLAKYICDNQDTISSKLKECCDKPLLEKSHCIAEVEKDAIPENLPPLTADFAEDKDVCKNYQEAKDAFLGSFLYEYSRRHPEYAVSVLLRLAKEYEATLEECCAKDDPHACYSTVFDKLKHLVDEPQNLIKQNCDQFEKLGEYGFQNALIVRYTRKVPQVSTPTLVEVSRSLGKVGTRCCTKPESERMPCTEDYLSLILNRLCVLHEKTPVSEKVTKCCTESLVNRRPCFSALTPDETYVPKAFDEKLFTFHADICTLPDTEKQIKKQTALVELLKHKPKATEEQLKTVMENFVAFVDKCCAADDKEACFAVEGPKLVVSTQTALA
Focal adhesion kinase 1 (Homo sapiens), sequence (Q05397 whole entry, looked up): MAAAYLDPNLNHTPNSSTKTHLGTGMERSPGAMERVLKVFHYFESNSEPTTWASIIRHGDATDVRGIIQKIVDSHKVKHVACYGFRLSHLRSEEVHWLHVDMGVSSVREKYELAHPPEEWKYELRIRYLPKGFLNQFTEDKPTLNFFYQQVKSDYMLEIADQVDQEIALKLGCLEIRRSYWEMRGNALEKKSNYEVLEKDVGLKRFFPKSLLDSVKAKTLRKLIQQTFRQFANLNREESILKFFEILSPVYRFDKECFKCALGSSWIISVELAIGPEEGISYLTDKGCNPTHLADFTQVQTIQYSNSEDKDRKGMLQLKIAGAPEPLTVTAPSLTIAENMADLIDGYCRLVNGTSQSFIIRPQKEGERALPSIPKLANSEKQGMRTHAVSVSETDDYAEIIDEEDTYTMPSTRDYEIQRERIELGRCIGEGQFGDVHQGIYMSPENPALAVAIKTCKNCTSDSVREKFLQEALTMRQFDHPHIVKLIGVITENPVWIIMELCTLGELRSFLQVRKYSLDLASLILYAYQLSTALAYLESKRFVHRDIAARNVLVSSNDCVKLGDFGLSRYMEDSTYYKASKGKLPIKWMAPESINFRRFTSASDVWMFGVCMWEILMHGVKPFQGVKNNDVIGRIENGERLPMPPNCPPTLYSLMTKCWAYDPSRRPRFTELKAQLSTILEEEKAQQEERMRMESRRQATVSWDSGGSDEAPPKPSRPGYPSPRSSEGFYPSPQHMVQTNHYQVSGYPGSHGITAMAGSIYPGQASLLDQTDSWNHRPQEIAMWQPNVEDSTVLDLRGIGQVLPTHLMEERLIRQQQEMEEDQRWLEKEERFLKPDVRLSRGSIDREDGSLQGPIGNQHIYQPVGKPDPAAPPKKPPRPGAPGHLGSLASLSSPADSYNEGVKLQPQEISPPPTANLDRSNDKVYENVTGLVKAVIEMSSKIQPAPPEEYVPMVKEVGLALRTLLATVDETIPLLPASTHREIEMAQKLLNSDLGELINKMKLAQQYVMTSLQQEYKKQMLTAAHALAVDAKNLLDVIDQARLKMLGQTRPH
Follistatin (Homo sapiens), sequence (P19883 whole entry, looked up): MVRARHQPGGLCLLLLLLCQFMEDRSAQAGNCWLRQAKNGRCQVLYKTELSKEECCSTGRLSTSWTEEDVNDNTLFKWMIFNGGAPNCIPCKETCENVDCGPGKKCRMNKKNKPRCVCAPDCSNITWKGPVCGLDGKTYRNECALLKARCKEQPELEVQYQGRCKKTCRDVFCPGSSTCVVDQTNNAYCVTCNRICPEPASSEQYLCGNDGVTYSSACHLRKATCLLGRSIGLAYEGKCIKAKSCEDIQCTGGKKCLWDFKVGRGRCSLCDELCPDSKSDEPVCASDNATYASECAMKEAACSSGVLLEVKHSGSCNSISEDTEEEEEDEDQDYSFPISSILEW
Luciferin 4-monooxygenase (Photinus pyralis), sequence (P08659 whole entry, looked up): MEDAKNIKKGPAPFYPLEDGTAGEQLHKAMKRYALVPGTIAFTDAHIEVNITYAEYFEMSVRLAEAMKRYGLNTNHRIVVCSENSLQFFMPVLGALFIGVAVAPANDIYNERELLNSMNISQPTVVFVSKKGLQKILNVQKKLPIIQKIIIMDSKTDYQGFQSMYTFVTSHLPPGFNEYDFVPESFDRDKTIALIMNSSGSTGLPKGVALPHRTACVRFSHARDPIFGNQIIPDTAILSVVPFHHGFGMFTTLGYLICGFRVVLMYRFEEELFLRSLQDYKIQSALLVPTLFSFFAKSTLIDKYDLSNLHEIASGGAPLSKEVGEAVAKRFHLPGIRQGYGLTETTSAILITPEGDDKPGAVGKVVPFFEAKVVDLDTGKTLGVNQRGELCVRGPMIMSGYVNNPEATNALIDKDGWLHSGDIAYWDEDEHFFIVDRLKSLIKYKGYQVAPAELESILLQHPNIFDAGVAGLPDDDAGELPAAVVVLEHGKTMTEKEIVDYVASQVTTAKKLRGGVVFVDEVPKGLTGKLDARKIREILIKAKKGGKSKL
Concanavalin-A (Canavalia ensiformis), sequence (P02866 whole entry, looked up): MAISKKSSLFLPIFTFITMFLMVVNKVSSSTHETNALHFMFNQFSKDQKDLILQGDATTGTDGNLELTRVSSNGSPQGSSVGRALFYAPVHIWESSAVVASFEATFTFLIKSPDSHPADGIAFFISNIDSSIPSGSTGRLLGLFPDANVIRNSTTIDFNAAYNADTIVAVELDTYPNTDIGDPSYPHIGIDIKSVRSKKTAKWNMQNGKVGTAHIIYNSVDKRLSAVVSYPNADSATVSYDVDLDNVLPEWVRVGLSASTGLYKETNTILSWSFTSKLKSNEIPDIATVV

In the case of `CC(=O)OC(C/C=C\B1OC(C)(C)C(C)(C)O1)c1ccccc1` (stereo not given), the composite z-score in the experiment with Albumin (Bos taurus) was -0.274; in experiment [2] it was -0.146; in experiment [3] it was -0.166; in [4], -0.411; in [5] it was -0.279; in experiment [6] it was -0.0949. Also, the composite z-score is 0.0684 in the experiment on Sam68 (KHDRBS1); 1.09 in experiment [7]; -0.923 in experiment [8]; -0.0541 in experiment [9]; -0.373 in experiment [10]; -0.379 in experiment [11]. In addition, the composite z-score in experiment [12] was 0.221; in [13], 0.0255; in experiment [14], -0.377; in the experiment with Lefty1, -0.0863; in [16], -0.405. Besides, the composite Z-score in experiment [1] is -0.806 (inactive). For the same compound, the z-score is 1.45 in [15] and -1.54 (inactive) in experiment [17].

Regarding `CC(C)NC(=O)[C@@H]1c2ccccc2C(=O)N(Cc2cc(F)cc(C(F)(F)F)c2)[C@H]1c1ccc(CO)cc1`, the composite z-score with Albumin (Bos taurus) is -0.448; in experiment [2] it was -0.402; in experiment [3], -0.111; in [4], 0.741; in experiment [5], 1.34; in experiment [6] it was -0.126. Also, the composite z-score in the experiment with Sam68 (KHDRBS1) was -0.096; in [7], -0.556; in experiment [8], -0.94; in experiment [9], -0.905; in [10] it was -0.194; in [11], 0.434. Moreover, the composite z-score in [12] was -1.41; in experiment [13], -1.12; in experiment [14], -0.612; with Lefty1 it was -1.89; in experiment [16], -1.21. Further, the composite Z-score in experiment [1] was 0.115 (inactive). Further, the z-score in experiment [15] was 2.84; in experiment [17] it was -0.758 (inactive).

In the case of `CC(C)(C)OC(=O)CC[C@@]1(C(=O)N2CCOCC2)N=C(c2ccc(OCCCO)cc2)O[C@@H]1c1ccccc1`, the composite z-score in the experiment with Albumin (Bos taurus) is 1.01; in [2] it was 0.0927; in experiment [3] it was -0.0017; in experiment [4], 0.904; in experiment [5] it was 3.76; in experiment [6], 0.599. For the same compound, the composite z-score is 1.31 in the experiment with Sam68 (KHDRBS1); -1.26 in [7]; 0.962 in [8]; 3.83 in experiment [9]; 1.25 in experiment [10]; 0.217 in [11]. In addition, the composite z-score in experiment [12] was 0.938; in experiment [13] it was 1.33; in [14] it was 0.324; in the experiment with Lefty1, -0.508; in experiment [16] it was 1.54. In addition, the composite Z-score in [1] was -0.0503 (inactive). For the same compound, the z-score is 2.16 in [15] and -1.99 (inactive) in experiment [17].

As to `CCCCC(=C=CC[C@H](O)c1cccc(OCCO)c1)CCO`, the composite z-score with Albumin (Bos taurus) was 0.15; in experiment [2], -0.0699; in experiment [3], -0.162; in [4] it was 0.681; in [5], 0.24; in [6] it was 0.133. Further, the composite z-score with Sam68 (KHDRBS1) is -0.319; in experiment [7], -0.361; in [8], -0.245; in experiment [9] it was 0.0233; in experiment [10], -0.282; in [11], 0.44. Further, the composite z-score is -0.644 in experiment [12]; 0.455 in [13]; 0.287 in experiment [14]; -0.103 in the experiment on Lefty1; -0.602 in [16]. For the same compound, the composite Z-score in [1] is -0.434 (inactive). Further, the values for the z-score in [15] and in experiment [17] were 1.97 and -0.835 (inactive), respectively.

For the compound `C=C(COC)C(=O)CC[C@H](OC(=O)c1cccnc1)c1cccc(OCCO)c1`, the composite z-score with Albumin (Bos taurus) is -0.197; in [2], 0.53; in [3] it was 0.156; in experiment [4], 0.608; in experiment [5], 0.613; in experiment [6] it was 0.123. Moreover, the composite z-score in the experiment with Sam68 (KHDRBS1) is 0.579; in [7], 0.601; in [8] it was -0.0509; in experiment [9] it was -0.107; in experiment [10], 0.0325; in experiment [11], 0.481. Besides, the composite z-score in [12] was -0.09; in [13], 0.896; in experiment [14], 1.57; in the experiment with Lefty1, 1.05; in experiment [16], -0.363. Moreover, the composite Z-score in experiment [1] was -0.19 (inactive). Also, the values for the z-score in experiment [15] and in [17] were 1.39 and -2.13 (inactive), respectively.

Values taken from PubChem BioAssay.
